What was measured:
Test in all cases: PBM binding z-score (relative to random genomic background probes); higher = stronger binding; sequences stand for … in GC…GCGATTGACAGCGTAGAATGAAGG
[1] = test system: PPARg:RXRa DBDmut IVT, anti-RXR (DBD mutation: RXRa K156A/R161A, NR concentration 270 nM, RXRa partner concentration 90 nM)
In short: (§1)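 Scanned fluorescence from custom Agilent 4×180K protein-binding microarrays was regression-normalized. Binding z-scores use random background probes as reference. Ligand-free nuclear receptor dimers were incubated on the arrays for 1 h and detected with antibodies against each partner (one per run).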

[2] = test system: PPARg:RXRa IVT, anti-PPARg (NR concentration 270 nM, RXRa partner concentration 90 nM)
In short: as §1

[3] = test system: PPARg DBDmut:RXRa IVT, anti-PPARg (DBD mutation: PPARg1 K132A/R137A, NR concentration 270 nM, RXRa partner concentration 90 nM)
In short: as §1

[4] = test system: PPARg DBDmut IVT, anti-PPARg (DBD mutation: PPARg1 K132A/R137A, NR concentration 270 nM)
In short: as §1

[5] = test system: PPARg homodimer (NR concentration 180 nM)
In short: as §1

[6] = test system: PXR:RXRa (NR concentration 270 nM, RXRa partner concentration 90 nM)
In short: as §1

[7] = test system: PXR homodimer (NR concentration 270 nM)
In short: as §1

[8] = test system: RARa:RXR (NR concentration 270 nM, RXRa partner concentration 90 nM)
In short: as §1

[9] = test system: RARa homodimer (NR concentration 270 nM)
In short: as §1

[10] = test system: RARb:RXRa (NR concentration 270 nM, RXRa partner concentration 90 nM)
In short: as §1

Row | Sequence | PBM binding z-score [1] | PBM binding z-score [2] | PBM binding z-score [3] | PBM binding z-score [4] | PBM binding z-score [5] | PBM binding z-score [6] | PBM binding z-score [7] | PBM binding z-score [8] | PBM binding z-score [9] | PBM binding z-score [10]
1 | ACTCGCAGGACAAAGGTCAGAGCTACGCCAGTGA | 0.731 | 2.9 | 0.371 | -0.29 | 1.88 | 3.6 | 0.075 | 4.72 | 0.499 | 4.29
2 | TCATATAGGTAAATGCAAGGTGAAAGTCCGATCT | 4.1 | 3 | 0.862 | 1.12 | 1.16 | 1.03 | 0.736 | 1.86 | 0.975 | 1.19
3 | CCTACTGGGCCAAGGTCATTGAACAGTCAAAGCA | 3.68 | 4.69 | -0.3 | -0.825 | 1.5 | 3.32 | 0.99 | 3.5 | -0.309 | 3.5
4 | TCATGTAGATCAACAGGAGGTTAAGAAAGATCGA | 1.44 | 0.504 | 0.449 | 0.653 | -0.00792 | 0.814 | -0.17 | 1.3 | 0.399 | 0.499
5 | TCGAGTAGGTTAGTCGGAGCATTCAGCCAACATA | 2.04 | 1.68 | -0.361 | -0.571 | 0.0245 | -0.452 | -0.761 | -0.167 | -0.593 | -0.208
6 | TCTGGTAGATCAGCAGGTTAAGAAAGCTGGCCAA | 0.973 | -0.29 | -0.344 | -0.477 | -0.534 | -0.014 | -0.669 | 0.363 | -0.495 | 0.127
7 | CAAACTAGGTCACCGGAAGGTCGAAGTCCGCATG | 8.58 | 9.05 | 2.73 | 2.92 | 3.05 | 3.91 | 0.000336 | 4.49 | 1.1 | 4.8
8 | TCGAGTAGGTTAGGGGCATTCGGAATGGCGTCGA | 1.94 | 1.69 | -0.634 | -0.223 | 0.203 | 0.507 | -0.0899 | 0.497 | -0.724 | 1.09
9 | TAGACTAGGTCAGATCGGGCCAGTATACGCTATA | 4.39 | 5.26 | 1.46 | 0.155 | 0.192 | 0.932 | -0.501 | 1.18 | -0.174 | 2.99
10 | TCTAGTAGTTGATTAGGGCAACCGAAACAGCGGA | 1.59 | 1.34 | -0.69 | 0.23 | -0.0887 | 0.0313 | -0.395 | 0.285 | -0.475 | 0.581
11 | CGAAATAGGTCAGAACAGGACAGTGAAGGATGAT | 6.51 | 6.4 | 1.62 | 1.69 | 1.47 | 1.69 | 0.395 | 1.87 | 1.05 | 3.71
12 | TCTTGTAGATCAACAGGAGGTTAAGGAAGATCGA | 1.4 | 0.448 | 1.51 | 0.495 | 0.156 | 0.485 | -0.267 | 0.702 | 0.0704 | 0.516
13 | ATCGAAAGGTCGTGAGGTGAGCATACAGAAAGGC | 0.297 | 2.79 | 1.33 | 0.333 | 0.137 | 2.77 | 0.261 | 3.85 | 0.316 | 3.89

Reference: the supplement of paper PMC6555819
